Binding signal data for 8 sequences are collected here from PMC7862700, “An all-to-all approach to the identification of sequence-specific readers for epigenetic DNA modifications on cytosine”.

Common to all, as to assay: DAPPL (digital affinity profiling via proximity ligation, sequencing); 10 mM Tris-HCl pH 7.5, 50 mM NaCl, 1 mM DTT, 4% glycerol, room temperature, 30 min; GST-TFs on glutathione beads, 16-mer random dsDNA library, 0.1% formaldehyde crosslink after washing; high values mean tight binding
The target of one experiment is T1, FEV (Homo sapiens, UniProt Q99581 1-238).
T1 sequence: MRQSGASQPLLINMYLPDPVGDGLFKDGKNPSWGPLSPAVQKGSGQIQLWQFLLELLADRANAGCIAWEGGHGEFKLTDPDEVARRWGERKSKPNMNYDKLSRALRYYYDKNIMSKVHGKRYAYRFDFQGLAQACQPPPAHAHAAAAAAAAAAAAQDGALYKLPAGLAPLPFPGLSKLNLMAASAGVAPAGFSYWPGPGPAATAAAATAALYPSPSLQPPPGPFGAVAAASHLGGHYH
As to conditions: protein: recombinant; tags: N-terminal GST; dsDNA, one strand shown. In short, it runs like this: (§1)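 A tag-only sample was pooled with DNA-barcoded human transcription factors that had been expressed in yeast as GST fusions and captured on glutathione beads. The pools were incubated for 30 min at room temperature with 200 nmole of a random double-stranded 16-mer DNA library in Tris/NaCl/DTT/glycerol buffer, then washed, crosslinked with 0.1% formaldehyde, proximity-ligated (BsaI/T4 ligase, 1 h, 37 °C), PCR-amplified and sequenced on an Illumina NextSeq500. Binding signal is each hexamer's read frequency for a factor divided by its frequency for the tag-only sample.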

The target in a further experiment is ETV5 (Homo sapiens, UniProt P41161 1-510). Particulars: protein: recombinant; tags: N-terminal GST; dsDNA, one strand shown. The procedure, abridged:
as §1

Another experiment has as its target HSF1 (Homo sapiens, UniProt Q00613 1-529). As to conditions: protein: recombinant; tags: N-terminal GST; chain copies: 3; dsDNA, one strand shown. The procedure, abridged: as §1
The target in another experiment is T2, SPIC (Homo sapiens, UniProt Q8N5J4 1-248).
T2 sequence: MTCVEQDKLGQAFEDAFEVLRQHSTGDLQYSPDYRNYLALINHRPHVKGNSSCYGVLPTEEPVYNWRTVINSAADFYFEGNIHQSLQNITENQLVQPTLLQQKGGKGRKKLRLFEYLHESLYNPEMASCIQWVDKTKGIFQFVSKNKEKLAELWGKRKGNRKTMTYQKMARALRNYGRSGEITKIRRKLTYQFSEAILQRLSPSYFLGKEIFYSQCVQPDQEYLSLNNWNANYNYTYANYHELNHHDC
Particulars: protein: recombinant; tags: N-terminal GST; dsDNA, one strand shown. In short, it runs like this: as §1

The target of a further experiment is ELF4 (Homo sapiens, UniProt Q99607 1-663). Particulars: protein: recombinant; tags: N-terminal GST; dsDNA, one strand shown. In short, it runs like this: as §1
Sequence of ELF4 (Q99607 whole entry): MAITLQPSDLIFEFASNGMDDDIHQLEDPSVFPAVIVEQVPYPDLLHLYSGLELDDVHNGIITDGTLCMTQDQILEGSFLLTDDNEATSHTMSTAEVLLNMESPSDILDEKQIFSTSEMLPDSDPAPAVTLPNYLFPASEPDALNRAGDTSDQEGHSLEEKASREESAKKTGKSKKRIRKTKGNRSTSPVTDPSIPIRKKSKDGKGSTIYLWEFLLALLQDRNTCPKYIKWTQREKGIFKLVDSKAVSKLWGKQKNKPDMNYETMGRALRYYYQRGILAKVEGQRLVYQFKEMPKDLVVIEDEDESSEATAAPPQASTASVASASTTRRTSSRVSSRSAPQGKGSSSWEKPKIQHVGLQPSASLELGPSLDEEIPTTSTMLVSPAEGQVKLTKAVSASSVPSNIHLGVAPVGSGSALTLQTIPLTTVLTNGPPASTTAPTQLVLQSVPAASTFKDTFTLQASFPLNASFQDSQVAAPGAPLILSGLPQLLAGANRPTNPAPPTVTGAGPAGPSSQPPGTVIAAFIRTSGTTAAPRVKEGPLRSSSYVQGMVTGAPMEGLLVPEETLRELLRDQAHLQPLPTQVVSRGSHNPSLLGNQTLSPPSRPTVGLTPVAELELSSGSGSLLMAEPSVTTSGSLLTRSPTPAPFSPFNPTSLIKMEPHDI
A further experiment concerns the target T3, ELK4 (Homo sapiens, UniProt P28324-2 1-405).
T3 sequence: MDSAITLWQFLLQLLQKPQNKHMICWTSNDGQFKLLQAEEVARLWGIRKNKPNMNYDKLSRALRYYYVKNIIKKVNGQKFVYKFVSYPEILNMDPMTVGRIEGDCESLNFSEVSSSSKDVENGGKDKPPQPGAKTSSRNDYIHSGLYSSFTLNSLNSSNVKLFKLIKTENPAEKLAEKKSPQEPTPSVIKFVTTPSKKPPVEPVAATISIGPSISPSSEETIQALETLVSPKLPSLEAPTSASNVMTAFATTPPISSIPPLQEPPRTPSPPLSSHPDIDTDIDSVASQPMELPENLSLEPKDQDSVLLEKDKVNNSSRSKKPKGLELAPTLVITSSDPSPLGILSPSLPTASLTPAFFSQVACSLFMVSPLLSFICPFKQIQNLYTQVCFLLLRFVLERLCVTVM
As to conditions: protein: recombinant; tags: N-terminal GST; dsDNA, one strand shown. The procedure, abridged:
as §1

The next experiment addresses T4, ETV2 (Homo sapiens, UniProt O00321 1-342).
T4 sequence: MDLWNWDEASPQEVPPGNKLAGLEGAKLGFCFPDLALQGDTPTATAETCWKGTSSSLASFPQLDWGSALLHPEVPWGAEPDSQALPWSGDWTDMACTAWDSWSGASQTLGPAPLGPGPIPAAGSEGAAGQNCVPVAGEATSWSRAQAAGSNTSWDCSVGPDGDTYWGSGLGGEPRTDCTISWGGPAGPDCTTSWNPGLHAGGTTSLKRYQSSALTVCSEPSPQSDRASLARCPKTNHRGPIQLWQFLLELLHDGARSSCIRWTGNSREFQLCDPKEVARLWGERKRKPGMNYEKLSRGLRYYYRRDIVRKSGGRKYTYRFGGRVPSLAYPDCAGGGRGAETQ
Particulars: protein: recombinant; tags: N-terminal GST; dsDNA, one strand shown. In short, it runs like this: as §1

For another experiment, the target named is T5, ELF3 (Homo sapiens, UniProt P78545 1-371).
T5 sequence: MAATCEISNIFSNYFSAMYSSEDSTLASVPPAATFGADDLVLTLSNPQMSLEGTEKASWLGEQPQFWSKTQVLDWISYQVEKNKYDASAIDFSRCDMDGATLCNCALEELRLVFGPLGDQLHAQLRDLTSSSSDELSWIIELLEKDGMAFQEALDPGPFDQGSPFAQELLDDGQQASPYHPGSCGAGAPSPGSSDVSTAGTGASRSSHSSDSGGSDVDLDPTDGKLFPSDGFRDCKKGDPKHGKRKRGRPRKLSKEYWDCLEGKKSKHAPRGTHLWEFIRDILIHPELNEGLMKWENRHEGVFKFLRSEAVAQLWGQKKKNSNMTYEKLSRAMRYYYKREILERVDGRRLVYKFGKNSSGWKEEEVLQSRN
Particulars: protein: recombinant; tags: N-terminal GST; dsDNA, one strand shown. In short, it runs like this: as §1

A further experiment deals with CRX (Homo sapiens, UniProt O43186 1-299). Particulars: protein: recombinant; tags: N-terminal GST; dsDNA, one strand shown. In short, it runs like this: as §1
Sequence of CRX (O43186 whole entry): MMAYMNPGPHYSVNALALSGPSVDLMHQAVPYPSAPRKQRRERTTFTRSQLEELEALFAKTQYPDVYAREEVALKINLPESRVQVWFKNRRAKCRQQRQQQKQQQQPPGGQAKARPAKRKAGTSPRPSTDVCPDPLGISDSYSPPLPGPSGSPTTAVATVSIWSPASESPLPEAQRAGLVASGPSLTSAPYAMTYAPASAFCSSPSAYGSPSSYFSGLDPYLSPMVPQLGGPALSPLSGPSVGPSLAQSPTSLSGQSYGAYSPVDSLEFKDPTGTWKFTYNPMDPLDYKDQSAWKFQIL
For another experiment, the target named is ETV1 (Homo sapiens, UniProt P50549 1-477). Particulars: protein: recombinant; tags: N-terminal GST; dsDNA, one strand shown. The procedure, abridged: as §1
Sequence of ETV1 (P50549 whole entry): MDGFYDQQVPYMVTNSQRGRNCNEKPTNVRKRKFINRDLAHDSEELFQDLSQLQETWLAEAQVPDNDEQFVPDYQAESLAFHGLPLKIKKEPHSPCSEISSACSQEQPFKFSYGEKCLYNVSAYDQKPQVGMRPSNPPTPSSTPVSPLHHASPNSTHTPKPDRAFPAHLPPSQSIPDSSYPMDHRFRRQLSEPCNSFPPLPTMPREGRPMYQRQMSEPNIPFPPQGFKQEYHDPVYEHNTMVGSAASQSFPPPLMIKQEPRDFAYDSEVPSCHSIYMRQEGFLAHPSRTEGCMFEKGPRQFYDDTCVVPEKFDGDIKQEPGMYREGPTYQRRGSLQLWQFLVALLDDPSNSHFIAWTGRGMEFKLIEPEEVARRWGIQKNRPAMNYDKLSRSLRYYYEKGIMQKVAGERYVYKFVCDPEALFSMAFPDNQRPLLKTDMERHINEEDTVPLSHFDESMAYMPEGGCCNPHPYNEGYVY

Sequence of ETV5 (P41161 whole entry): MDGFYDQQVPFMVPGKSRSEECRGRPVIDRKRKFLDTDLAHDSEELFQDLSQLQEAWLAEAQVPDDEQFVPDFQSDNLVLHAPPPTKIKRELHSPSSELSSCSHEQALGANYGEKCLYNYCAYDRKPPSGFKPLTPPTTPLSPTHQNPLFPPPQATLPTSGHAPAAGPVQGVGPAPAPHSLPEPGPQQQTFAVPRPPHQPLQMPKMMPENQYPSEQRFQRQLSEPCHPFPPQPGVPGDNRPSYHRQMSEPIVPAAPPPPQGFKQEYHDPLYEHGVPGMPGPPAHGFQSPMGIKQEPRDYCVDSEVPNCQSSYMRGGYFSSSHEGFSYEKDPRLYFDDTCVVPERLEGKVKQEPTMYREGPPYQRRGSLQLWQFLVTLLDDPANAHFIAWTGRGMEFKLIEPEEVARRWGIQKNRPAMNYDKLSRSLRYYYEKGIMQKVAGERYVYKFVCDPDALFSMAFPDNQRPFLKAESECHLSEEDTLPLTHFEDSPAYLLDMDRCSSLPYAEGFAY
Sequence of HSF1 (Q00613 whole entry): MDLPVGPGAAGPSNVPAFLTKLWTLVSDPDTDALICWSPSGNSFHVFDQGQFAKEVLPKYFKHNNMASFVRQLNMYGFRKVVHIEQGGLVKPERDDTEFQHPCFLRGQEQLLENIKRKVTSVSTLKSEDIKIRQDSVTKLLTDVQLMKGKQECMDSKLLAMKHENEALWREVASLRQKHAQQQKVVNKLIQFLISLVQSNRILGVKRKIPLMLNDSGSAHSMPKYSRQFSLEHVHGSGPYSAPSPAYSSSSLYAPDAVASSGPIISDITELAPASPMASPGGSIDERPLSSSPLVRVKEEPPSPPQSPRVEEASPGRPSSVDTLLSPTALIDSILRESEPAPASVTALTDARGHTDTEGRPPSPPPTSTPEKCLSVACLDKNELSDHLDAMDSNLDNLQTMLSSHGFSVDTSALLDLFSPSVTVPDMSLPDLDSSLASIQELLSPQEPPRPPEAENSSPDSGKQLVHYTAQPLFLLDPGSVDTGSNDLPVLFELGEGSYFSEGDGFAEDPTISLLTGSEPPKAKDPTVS

As for CTCTGG, the binding signal was 1.33 fold enrichment (6-mer frequency, TF over GST control) with FEV; 1.32 fold enrichment (6-mer frequency, TF over GST control) with ETV5; 1.81 fold enrichment (6-mer frequency, TF over GST control) with HSF1; 1.25 fold enrichment (6-mer frequency, TF over GST control) with SPIC; 1.36 fold enrichment (6-mer frequency, TF over GST control) with ELF4; 1.23 fold enrichment (6-mer frequency, TF over GST control) in the experiment with ELK4. Moreover, the binding signal in the experiment with ETV2 is 1.09 fold enrichment (6-mer frequency, TF over GST control); with ELF3, 1.37 fold enrichment (6-mer frequency, TF over GST control); with CRX it was 1.35 fold enrichment (6-mer frequency, TF over GST control); with ETV1 it was 1.22 fold enrichment (6-mer frequency, TF over GST control).
As for TAACGC, the binding signal was 1.19 fold enrichment (6-mer frequency, TF over GST control) with FEV; 1.22 fold enrichment (6-mer frequency, TF over GST control) with ETV5; 1.28 fold enrichment (6-mer frequency, TF over GST control) with HSF1; 1.05 fold enrichment (6-mer frequency, TF over GST control) with SPIC; 1.15 fold enrichment (6-mer frequency, TF over GST control) with ELF4; 1.17 fold enrichment (6-mer frequency, TF over GST control) with ELK4. In addition, the binding signal with ETV2 is 1.13 fold enrichment (6-mer frequency, TF over GST control); in the experiment with ELF3, 1.17 fold enrichment (6-mer frequency, TF over GST control); with CRX it was 1.63 fold enrichment (6-mer frequency, TF over GST control); with ETV1, 1.12 fold enrichment (6-mer frequency, TF over GST control).
GCTTCG: the binding signal with FEV is 1.26 fold enrichment (6-mer frequency, TF over GST control); with ETV5, 1.29 fold enrichment (6-mer frequency, TF over GST control); with HSF1, 1.6 fold enrichment (6-mer frequency, TF over GST control); with SPIC, 1.17 fold enrichment (6-mer frequency, TF over GST control); with ELF4 it was 1.26 fold enrichment (6-mer frequency, TF over GST control); in the experiment with ELK4, 1.38 fold enrichment (6-mer frequency, TF over GST control). The binding signal is 1.33 fold enrichment (6-mer frequency, TF over GST control) with ETV2; 1.47 fold enrichment (6-mer frequency, TF over GST control) with ELF3; 1.25 fold enrichment (6-mer frequency, TF over GST control) with CRX; 1.29 fold enrichment (6-mer frequency, TF over GST control) with ETV1.
As to ACTAAC, the binding signal with FEV is 1.25 fold enrichment (6-mer frequency, TF over GST control); with ETV5, 1.26 fold enrichment (6-mer frequency, TF over GST control); with HSF1 it was 1.08 fold enrichment (6-mer frequency, TF over GST control); in the experiment with SPIC it was 1.27 fold enrichment (6-mer frequency, TF over GST control); with ELF4 it was 1.33 fold enrichment (6-mer frequency, TF over GST control); with ELK4, 1.19 fold enrichment (6-mer frequency, TF over GST control). Besides, the binding signal with ETV2 was 1.19 fold enrichment (6-mer frequency, TF over GST control); with ELF3 it was 1.25 fold enrichment (6-mer frequency, TF over GST control); in the experiment with CRX, 1.18 fold enrichment (6-mer frequency, TF over GST control); in the experiment with ETV1 it was 1.25 fold enrichment (6-mer frequency, TF over GST control).
For the sequence TCTTCG, the binding signal with FEV was 1.49 fold enrichment (6-mer frequency, TF over GST control); in the experiment with ETV5, 1.51 fold enrichment (6-mer frequency, TF over GST control); in the experiment with HSF1, 1.97 fold enrichment (6-mer frequency, TF over GST control); with SPIC it was 1.38 fold enrichment (6-mer frequency, TF over GST control); with ELF4 it was 1.49 fold enrichment (6-mer frequency, TF over GST control); in the experiment with ELK4, 1.45 fold enrichment (6-mer frequency, TF over GST control). The binding signal with ETV2 was 1.5 fold enrichment (6-mer frequency, TF over GST control); with ELF3, 1.47 fold enrichment (6-mer frequency, TF over GST control); in the experiment with CRX it was 1.61 fold enrichment (6-mer frequency, TF over GST control); with ETV1 it was 1.47 fold enrichment (6-mer frequency, TF over GST control).
On to TTTCAT, for which the binding signal is 1.12 fold enrichment (6-mer frequency, TF over GST control) with FEV; 1.09 fold enrichment (6-mer frequency, TF over GST control) in the experiment with ETV5; 1.13 fold enrichment (6-mer frequency, TF over GST control) with HSF1; 1.11 fold enrichment (6-mer frequency, TF over GST control) in the experiment with SPIC; 1.2 fold enrichment (6-mer frequency, TF over GST control) with ELF4; 1.19 fold enrichment (6-mer frequency, TF over GST control) with ELK4. Further, the binding signal with ETV2 is 1.1 fold enrichment (6-mer frequency, TF over GST control); in the experiment with ELF3, 1.11 fold enrichment (6-mer frequency, TF over GST control); in the experiment with CRX, 1.18 fold enrichment (6-mer frequency, TF over GST control); with ETV1, 1.16 fold enrichment (6-mer frequency, TF over GST control).
As to TCTAAG, the binding signal in the experiment with FEV was 1.13 fold enrichment (6-mer frequency, TF over GST control); with ETV5 it was 1.3 fold enrichment (6-mer frequency, TF over GST control); in the experiment with HSF1 it was 1.49 fold enrichment (6-mer frequency, TF over GST control); with SPIC it was 1.21 fold enrichment (6-mer frequency, TF over GST control); with ELF4 it was 1.25 fold enrichment (6-mer frequency, TF over GST control); with ELK4, 1.2 fold enrichment (6-mer frequency, TF over GST control). Moreover, the binding signal is 1.29 fold enrichment (6-mer frequency, TF over GST control) in the experiment with ETV2; 1.27 fold enrichment (6-mer frequency, TF over GST control) in the experiment with ELF3; 1.86 fold enrichment (6-mer frequency, TF over GST control) in the experiment with CRX; 1.25 fold enrichment (6-mer frequency, TF over GST control) with ETV1.
With TATTAC, the binding signal was 1.16 fold enrichment (6-mer frequency, TF over GST control) with FEV; 1.28 fold enrichment (6-mer frequency, TF over GST control) with ETV5; 1.33 fold enrichment (6-mer frequency, TF over GST control) with HSF1; 1.24 fold enrichment (6-mer frequency, TF over GST control) with SPIC; 1.2 fold enrichment (6-mer frequency, TF over GST control) with ELF4; 1.31 fold enrichment (6-mer frequency, TF over GST control) with ELK4. In addition, the binding signal with ETV2 was 1.27 fold enrichment (6-mer frequency, TF over GST control); with ELF3 it was 1.16 fold enrichment (6-mer frequency, TF over GST control); with CRX it was 1.79 fold enrichment (6-mer frequency, TF over GST control); with ETV1, 1.27 fold enrichment (6-mer frequency, TF over GST control).
